Here are results for 28 molecules from PubChem BioAssay AID648 (SRMLSC, 2007).

About 920 (1.1%) of roughly 86,000 compounds were called active. This is one part of a sample in which actives are shown more often than they occur.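 Rule for the calls: active = viability at or below 30%; inactive = viability above 30%.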

This assay can be described thus: endothelial cell growth inhibition – HUVEC, 384-well, primary screen (AID 648).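 Note: 100% = median luminescence of DMSO-only cell control wells on each plate.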 The note with it: HUVEC proliferation, CellTiter-Glo luminescence, 72 h; stronger effect = lower value; screened at 10 µM (by protocol).
Regarding `Cc1ccc(CN2CCN(/N=C/c3ccco3)CC2)c(C)c1`, the viability is 104% (inactive). `Fc1ccc(-n2c(Cc3ccccc3)nnc2SCc2nc(-c3ccc(Cl)cc3)no2)cc1`: the viability is 76.6% (inactive).

Consider `Cc1[nH][nH]c(=O)c1C(c1ccc(-c2ccc(Cl)cc2)o1)c1c(C)[nH][nH]c1=O`, for which the viability is 24% (active). The result for `Cc1nc(NC(=O)CN(C)S(=O)(=O)c2ccc(Cl)cc2)sc1C` reads 101% (inactive). Turning to `CCn1c(COc2ccc(OC)cc2)nnc1SCC(=O)Nc1cc(OC)ccc1OC`, the viability is 98% (inactive).

Take `CCOC(=O)c1nnn(-c2nonc2-n2cccc2)c1CN1CCC(C(=O)OCC)CC1`: the viability was 92.5% (inactive). The value for `COc1ccc(/C=C/C(=O)Nc2c(C)nn(C)c2C)cc1COc1ccc(Br)cc1` was 46.5% (inactive).

Turning to `COC(=O)c1nc2ccccc2s1`, the viability was 93.3% (inactive).

For `COc1ccccc1-n1nnnc1S(=O)(=O)Cc1ccc(Cl)cc1`, the viability was 11.8% (active). The result for `OCCCN1c2ccccc2Nc2nnc(-c3ccccc3)cc21` reads 69.2% (inactive). The value for `O=C(CCN1C(=O)c2ccccc2C1=O)NCCN1CCOCC1` was 93.8% (inactive); that for `O=C(Nc1ccccc1)c1ccc2c(c1)OCO2` was 94% (inactive). The result for `OC(COc1ccccc1)Cn1cc(Br)cn1` (stereo not drawn) reads 99.8% (inactive); that for `Cc1cccc(C)c1N1CCN(S(=O)(=O)N2CCOCC2)CC1`, 108% (inactive). In the case of `Fc1ccccc1/C=C1\CCCC2=C1Nc1ncnn1C2c1ccccc1F` (stereo not drawn), the viability was 13% (active). The value for `C=CCn1c(N)c(C(=O)OCC(C)C)c2nc3ccccc3nc21` was 66.4% (inactive); that for `CCN(CC)CCn1c2ccc(Cl)cc2c2nc(C)sc21` was 87.5% (inactive); that for `COc1ccc(N(CC(=O)NC2CCCCC2)S(=O)(=O)c2c(C)[nH]c(=O)[nH]c2=O)cc1` was 96.7% (inactive).

With `CCc1c(O)nc(SCC(=O)Nc2ccccc2)n(C(C)CC)c1=O` (stereo not drawn), the viability was 96.5% (inactive). The result for `O=C(CC(O)(C(F)(F)F)C(F)(F)F)Nc1ccc(Cl)c(Cl)c1` reads 3.08% (active); that for `N#CCSc1nc2c(c(=O)n1Cc1ccccc1)C1(CCCC1)Cc1ccccc1-2`, 101% (inactive). The result for `CCOc1ccc(S(=O)(=O)N2CCCCCC2)c2ccccc12` reads 102% (inactive); that for `Cc1[nH][nH]c(=O)c1N=Nc1ccccc1`, 109% (inactive); that for `O=C(NCCC1=CCCCC1)C1CCN(Cc2cnn(-c3ccccc3)c2-n2cccc2)CC1`, 28.4% (active). The result for `OCCN1CCOCCOCCN(CCO)CCN(CCO)CC1` reads 105% (inactive). In the case of `COc1ccc(-c2cn(-c3ccc(C)cc3)c(=O)n2CC(=O)Nc2ccc(OC)c(OC)c2)cc1`, the viability was 92.4% (inactive). In the case of `N=c1c2c(-c3ccccc3)c(-c3ccccc3)n(Cc3ccccc3)c2ncn1CCCO`, the viability is 1.91% (active). The result for `O=C(Nc1ccc2nc3n(c(=O)c2c1)CCCCC3)c1ccccc1Cl` reads 109% (inactive).
